# Source: PubChem BioAssay (National Center for Advancing Translational Sciences (NCATS))
# DT40 TDP1 CPT – DT40-hTDP1 cell growth loss with CPT. chicken DT40 Tdp1-/-;hTDP1 cells + 20 nM CPT, ATP luminescence, 48 h. Potency, µM (titrated, usually from 46.2 µM), for inactives: at the highest dose activity change, negative = growth inhibition, most hits filed as inhibitors. actives 12% (n = 420,000); also: nearly all actives have a fitted effect of over 55% in size
#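 Chicken DT40 Tdp1-/- cells stably complemented with human TDP1 were seeded at 400 cells/well in medium containing 20 nM camptothecin, exposed to pin-transferred compounds, and grown at 37 °C for at least 48 hr. Viability was read as ATP luminescence.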
# KB-V1 cytotox – KB-V1 MDR subline cytotoxicity. KB-V1 MDR cells viability, CellTiter-Glo, 72 h. Potency, µM (doses to about 46.1 µM), usual class: cytotoxic. actives 3.4% (n = 400,000). AID 1347076; also: nearly all actives have a fitted effect of over 60% in size
#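 Following 72 h at 37 degrees C with compound, KB-V1 cell viability was read by CellTiter-Glo luminescence, medium being phenol-red-free DMEM plus 10% FBS; concentration-response parameters came from normalized, curve-fitted qHTS data.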
# KB-3-1 cytotox – KB-3-1 parental cell cytotoxicity; KB-3-1 viability, CellTiter-Glo ATP luminescence, 72 h; Potency, µM (titrated, usually from 46.1 µM), hits mostly cytotoxic; actives 1.4% (n = 400,000); also: nearly all actives have a fitted effect of over 60% in size
#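 Screening of KB-3-1 cells (DMEM, 10% FBS, phenol-red free) ran from lowest to highest compound concentration; after 72 h at 37 °C viability was read luminescently and curves fitted.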
# HT1080NT lethal – kills 2HG-producing HT-1080-NT fibrosarcoma cells; Potency, µM (highest dose often 46.1 µM), without a hit: top-dose activity, negative = less viability, hits mostly cytotoxic; HT-1080-NT fibrosarcoma viability, CellTiter-Glo ATP luminescence, 48 h; actives 1.6% (n = 360,000);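 also: NT is the 2HG producing partner of a matched IDH1 knockdown line; 0% = DMSO-treated cells and -100% = media-only wells without cells; nearly all actives have a fitted effect of over 55% in size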
#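 Read-out is CellTiter-Glo luminescence after 10 minutes at room temperature, following 48 hours' compound treatment of HT-1080-NT cells (750 cells/well, RPMI, 5% FBS, 37 degrees C).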
# HT1080 IDH1KD tx – HT-1080 IDH1 knockdown cell toxicity (counter line); HT-1080 IDH1 knockdown viability, ATP luminescence, 48 h; Potency, µM (doses to about 46.1 µM), for inactives: at the highest dose activity, negative = toxicity, hits mostly cytotoxic; actives 2% (n = 360,000);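 also: 0% = DMSO wells and -100% = cell-free medium wells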
#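 IDH1KD HT-1080 cells, 750/well, RPMI + 5% FBS; compound pinned after 2 h settling; 48 h, 37 °C; CellTiter-Glo luminescence; % activity normalised to DMSO and no-cell wells; curves fitted, classed by r2 and efficacy.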
# TDP1 cell noCPT – qHTS for Inhibitors of human tyrosyl-DNA phosphodiesterase 1 (TDP1): qHTS in cells in absence of CPT | DT40 Tdp1-/- hTDP1 cells, no CPT, ATP luminescence, 48 h | Potency, µM (doses to about 46.2 µM), inactives show top-dose activity change, negative = growth inhibition, hits mostly inhibitors | actives 15% (n = 420,000); also: nearly all actives have a fitted effect of over 55% in size
#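 Growth of hTDP1-complemented DT40 Tdp1-knockout cells is measured by ATP luminescence after at least 48 hr compound exposure at 37 °C, with DMSO substituting for the 20 nM CPT used in the parallel screen.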
# * marks the source's active call; other numbers are inactive results; i = inactive; ? = inconclusive; . = no result given; [ ] = remark or other dose. A selection: hits, their analogues and other compounds. The true share with any hit is near 19%. Calls follow the shape of the dose curve; as a rule, active = well fitted curve in the direction sought with a large enough effect; inconclusive = small, poorly fitted or top-dose-only effect, or another doubt; inactive = no such curve, though single readings can be large; an effect the other way counts as inactive or inconclusive. Unless noted, % is scaled to controls: 0 for no effect and ±100 for the full control effect; potency is read from the fitted curve at half-maximal effect.
SMILES,DT40 TDP1 CPT,KB-V1 cytotox,KB-3-1 cytotox,HT1080NT lethal,HT1080 IDH1KD tx,TDP1 cell noCPT
Nc1cccc(C(=O)Nc2ccc3nc(-c4cccnc4)[nH]c3c2)c1,-21%,i,i,6%,3%,-8%
CCC(=O)N1CCN(c2ccc(NC(=O)COc3cccc(C)c3C)cc2)CC1,?,i,i,18%,-3%,18µM*
Cc1ccc2c(c1)[C@H]1[C@H](CO2)[C@H](c2ccccc2)[C@]2(C)C(=O)Nc3cc(F)c(F)cc3C(=O)N12,?,i,?,?,?,?
Cc1cc(CCNC=O)c(C)c2c1sc1ccccc12,2%,16µM*,16µM*,-6%,-10%,0%
COc1ccc(CC(=O)Nc2ccccc2N2CCCC2)cc1,-30%,i,i,13%,11%,-13%
C/C(N)=C(/C#N)C(=O)CSc1nc2scc(-c3ccc(F)cc3)c2c(=O)n1C,-23%,i,i,4%,0%,?
OCCCn1c(-c2ccccc2)csc1=Nc1ccccc1,23µM*,?,i,-13%,-15%,16µM*
Cc1ccc(-c2cnc(C(O)c3ccc(Cl)c(F)c3)[nH]2)cc1 (stereo not drawn),?,i,i,-5%,-16%,?
COc1ccc(Cl)cc1NC(=S)NNC(=O)C1(C)CC1(Cl)Cl (stereo not drawn),4%,i,i,-10%,1%,?
Cc1ccccc1OCC(=O)Nc1ccc(N2CCOCC2)cc1N1CCOCC1,?,i,i,1%[9.24 µM],7%,?
N#C/C(=C\c1ccc[nH]1)C(=O)Nc1ccccc1F,-12%,i,i,14%,-2%,0%
CCOc1nc(NCCc2ccc(OC)c(OC)c2)nc(N2CCN(c3ccc(OC)cc3)CC2)n1,-9%,i,i,-3%,-2%,4%
O=C(NC1CCCCC1)n1c(=O)oc2ccc(Cl)cc21,12µM*,i,i,16%,7%,13µM*
COc1cc(NC(=O)C23CC4CC(C2)CC(n2cnc([N+](=O)[O-])n2)(C4)C3)cc(OC)c1,?,21µM*,?,7%,5%,?
CSC(=S)N/N=C/c1ccccc1,?,i,i,-11%,-13%,?
O=C(O)c1cccc(Nc2ccncc2[N+](=O)[O-])c1,?,i,i,18%,8%,18µM*
CCOC(=O)c1ccccc1NS(=O)(=O)c1ccccc1,-12%,?,i,-12%,-11%,-17%
O=C(c1ccc2c3c(cccc13)C(=O)N(O)C2=O)N1CCCCC1,8.2µM*,i,?,7%,4%,7.3µM*
Cc1ccc(CNC(=O)C(=O)NCCC2CCCCN2S(=O)(=O)c2ccccc2)cc1 (stereo not drawn),?,?,i,-16%,-25%,15µM*
CN(CCc1cn[nH]c1)Cc1nc(Cc2ccccc2)no1,14%,i,i,7%,11%,9%
O=C(Cn1cnc2c(NCc3ccccc3)ncnc21)NCC1CCCO1 (stereo not drawn),-18%,i,i,5%,5%,-18%
COc1ccc(-c2cc3nc(-c4ccc(C)cc4)cc(C(F)(F)F)n3n2)cc1,5%,?,i,.,.,-1%
O=C1C=C(Nc2ccc(Cl)cc2)CC(c2ccccc2)C1 (stereo not drawn),21µM*,?,?,12µM*,9.2µM*,12µM*
CCOC(=O)c1ccc(CN(Cc2ccc(F)cc2)S(=O)(=O)c2cc(C(=O)Nc3ccccc3CC)ccc2F)cc1,?,.,.,.,.,-14%
COc1ccc2c(=O)cc(-c3ccncc3)oc2c1OC,?,?,?,?,23µM*,?
SMILES,DT40 TDP1 CPT,KB-V1 cytotox,KB-3-1 cytotox,HT1080NT lethal,HT1080 IDH1KD tx,TDP1 cell noCPT
Cc1cc(F)ccc1S(=O)(=O)Nc1ccc2c(c1)CCCN2C(=O)c1cccs1,21µM*,?,i,.,.,23µM*
CCOC(=O)c1cnc2c(C)cccc2c1Nc1ccc(OC(C)C)cc1,?,i,i,.,.,23µM*
COc1ccc(-c2cc(-c3ccccc3)nc(N3CCCC3)n2)cc1OC,-7%,8.2µM*,i,4%,-26%,-19%
Cc1ccc2nsnc2c1S(=O)(=O)N1CCN(Cc2ccc3c(c2)OCO3)CC1,-3%,i,i,11%,-2%,-18%
CN(Cc1cccnc1)C(=O)c1ccc(Cl)c(NS(=O)(=O)c2ccc(F)cc2)c1,-18%,i,i,-6%,-8%,-14%
Cc1ccc(C)c(-c2csc(NC(=O)C3=COCCO3)n2)c1,21µM*,i,i,-24%,-9%,16µM*
N#Cc1cccc(C(=O)C(=O)N2CCC(Cc3ccccc3)CC2)c1,?,?,i,13%,7%,?
O=C(N/N=C/c1c[nH]c2ccccc12)c1cc(-c2ccc(-c3ccccc3)cc2)n[nH]1,?,16µM*,?,?,13µM*,?
O=C(O)c1cccc(-c2csc(C(O)c3ccccc3)n2)c1 (stereo not drawn),-3%,i,i,2%,20%,1%
CSc1ncnc2c1ncn2CCCNc1ccc(C)c(C)c1,?,i,i,-2%,-6%,21µM*
CCOC(=O)c1ccc(NC(=O)CN2C(=O)COc3ccc(Cl)cc32)cc1,13µM*,?,i,.,.,16µM*
COC(=O)c1ccc(CSc2nnc(CNC(=O)c3ccccc3F)o2)o1,-12%,i,i,2%,4%,1%
Fc1ccc(-n2cc(CNCCc3ccccn3)c(-c3ccccc3Cl)n2)cc1,9.2µM*,21µM*,?,21µM*,21µM*,7.3µM*
c1cc(Nc2ncnc3sc4c(c23)CCC4)ccn1,?,i,i,-14%,7%,?
CC/C(=C\c1ccc(C(=O)OC)cc1)c1cc(OC)cc2oc3ccccc3c12,?,i,i,.,.,?
COc1ccccc1C1=NOC(C(=O)N2CCN(C(=O)c3ccco3)CC2)C1 (stereo not drawn),-12%,i,i,?,29%,10%
CC(=O)Nc1cccc(-c2ccnc3c2CC(C)(C(=O)Nc2cccnc2)O3)c1 (stereo not drawn),-28%,i,i,?,16%,-29%
O=C(Nc1ccc(OC(F)(F)F)cc1)N1CCc2nc(NCc3cccc(Oc4ccccc4)c3)ncc2C1,18µM*,13µM*,?,?,23µM*,21µM*
